Source: PubChem BioAssay (National Center for Advancing Translational Sciences (NCATS))
This is a sample that favours compounds with a hit; in the whole collection about 21% have one here.
Shiga toxin inh – inhibitors of Shiga toxin in Vero cells; Vero cells, Shiga toxin protein synthesis inhibition reporter; inhibition, % at 38.7 µM; 290,000 compounds, 9.2% hits; in the data active means inhibition mostly above about 28%, no sharp cut-off; inactive means mostly below about 43%
SARS PLP yeast – blocks SARS-CoV papain-like protease in a yeast assay; S. cerevisiae expressing SARS-CoV PLpro, growth rescue; Potency, µM (titrated, usually from 32.9 µM), usual class: activators; 330,000 compounds, 0.19% hits; AID 485353; further: nearly all actives have a fitted effect of over 55% in size
CHX counter – affects cycloheximide protein synthesis inhibition readout, counter-screen; cell reporter, cycloheximide protein synthesis inhibition counterscreen; AID 2314; 300,000 compounds, 12% hits; max response, %; in the data active means max response mostly above about 13%, no sharp cut-off; inactive means mostly below about 14%; further: read at 38.3 µM for the half of the compounds with a filed dose
Pf growth 48h – P. falciparum growth inhibition at 48 hours (one generation); P. falciparum luciferase growth in erythrocytes, 48 h; Potency, µM (top dose mostly 28.7 µM), usual class: inhibitors; 310,000 compounds, 5.9% hits; active means well fitted inhibition curve with a large enough effect; inconclusive means small, poorly fitted or top-dose-only effect, or another doubt; inactive means no such curve, though single readings can be large or run the other way
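First compound was added to culture medium, then infected red cells at 0.1% parasitemia and 2% hematocrit (final). After incubation at 37 C under 5% CO2, luciferase detection reagent was dispensed and light output recorded.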
NS1 inh – influenza NS1 inhibition; Potency, µM (titrated, usually from 46.1 µM); AID 2326; 270,000 compounds, 0.4% hits; further: actives are rising curves; nearly all actives have a fitted effect of over 50% in size
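Compounds were scored for reversing the slow growth caused by influenza A NS1 in S. cerevisiae, measured by optical density at 600 nm. Assay medium contained 2% galactose at pH 6.0; NS1-free yeast of the same strain were the positive control.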
Pf growth 96h – inhibits malaria parasite growth, 96 h; P. falciparum luciferase reporter growth, 96 h; Potency, µM (top dose mostly 28.7 µM), actives largely listed as inhibitors; 320,000 compounds, 6.9% hits; active means well fitted inhibition curve with a large enough effect; inconclusive means small, poorly fitted or top-dose-only effect, or another doubt; inactive means no such curve, though single readings can be large or run the other way
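Delayed-death screen, second-generation endpoint: infected erythrocytes, 2% hematocrit, 0.05% parasitemia final; 96 hours at 37 C, 5% CO2; luciferase detection reagent; luminescence decrease equals reduced growth.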
Each line names hits and unclear results; the compound was inactive in the other large screens. Unless noted, the call rests on the fitted dose curve.

COc1ccc(/C=C2/S/C(=N/S(=O)(=O)Cc3ccccc3)NC2=O)cc1OC	Pf growth 48h inconclusive, Pf growth 96h 11.7µM
COc1ccc(N2CCN(CC(O)COc3cc(C)ccc3C)CC2)cc1 (configuration not stated)	none
COc1cc(OC)cc(C(=O)Nc2ccc(N3CCOCC3)cc2N2CCOCC2)c1	Pf growth 48h inconclusive, Pf growth 96h 13.1µM (no result: Shiga toxin inh, CHX counter, NS1 inh)
Cc1c(C(=O)O)cccc1-c1ccc(/C=N/n2cnnc2)o1	CHX counter 28 (no result: Pf growth 48h)
COCCn1nnnc1CN1C2CCCC1CC(NC(C)=O)C2 (configuration not stated)	Pf growth 96h 13µM
CC(Sc1nnc(COc2ccc([N+](=O)[O-])cc2)n1-c1ccccc1)C(=O)O (configuration not stated)	Pf growth 96h 9.28µM
Cn1cccc1/C=C1\SC(=O)N(c2ccc(O)cc2)C1=O	Shiga toxin inh 33, CHX counter 39 (no result: NS1 inh)
CCN(CC)c1ccc(/C=N/NC(=O)c2c(Cl)c(C)nn2C)cc1	none
Cc1[nH]c2c(C)cccc2c1CCNC(=O)c1ccc2c(c1[N+](=O)[O-])C(=O)c1ccccc1C2=O	Pf growth 48h 12µM, Pf growth 96h inconclusive
C/C(N)=C(/C#N)C(=O)CSc1nnc(SCc2ccc(Cl)cc2)s1	none
Oc1c(/C=N/Nc2cccc3cccnc23)ccc2ccccc12	Shiga toxin inh 90.4, CHX counter 73.7, Pf growth 48h 5.86µM
CC(=O)Nc1ccc(CNc2ncnc3ccc(-c4c(C)noc4C)cc23)cc1	Pf growth 48h inconclusive, Pf growth 96h inconclusive (no result: NS1 inh)
COc1ccccc1NC(=O)Nc1nc(CC(=O)Nc2ccc(N(C)C)cc2)cs1	Pf growth 96h inconclusive (no result: Shiga toxin inh, CHX counter, NS1 inh)
C/C(=N\OC(=O)Nc1ccccc1)c1cnn(-c2cc(C(F)(F)F)cc(C)n2)c1C	none
Clc1ccc(CNc2ccc(N3CCN(Cc4ccccc4)CC3)cc2)cc1	Pf growth 96h 9.3µM
O=C(N/N=C1\CC(c2ccccc2)Oc2ccccc21)c1ccc(O)cc1 (configuration not stated)	Shiga toxin inh 118, CHX counter 40, Pf growth 48h inconclusive, Pf growth 96h inconclusive
O=C(/C=C/c1ccc2c(c1)OCO2)NCCSCc1ccc(Cl)cc1Cl	none
COc1ccc(-n2c(C)nc(=O)c(-c3ccccc3)c2C)cc1	Pf growth 96h 9.3µM
Cc1ccc2cc(CN(Cc3ccc4c(c3)OCO4)Cc3nnnn3Cc3ccco3)c(=O)[nH]c2c1C	Pf growth 48h 8.3µM, Pf growth 96h inconclusive
CCOc1ccc(NCC(=O)N/N=C/C=C/c2ccccc2)cc1	NS1 inh inconclusive
Cc1cc(C)n(-c2ccc(C(=O)Nc3nnc(C)s3)cc2)n1	none (no result: Pf growth 48h)
COC(=O)c1ccc(Oc2nc(SC)nc(N(C)C)n2)cc1	none
CCOC(=O)C1=NNC(C(=O)c2ccc(C)cc2)C1c1ccc(C)cc1 (configuration not stated)	Pf growth 48h 10µM
Cc1ccc(C(=O)Nc2ccnc(-c3cccnc3)n2)cc1	CHX counter 36 (no result: NS1 inh)
Cc1ccc(O)c(-c2cc(C(=O)Nc3ccc(S(=O)(=O)Nc4nccc(C)n4)cc3)[nH]n2)c1	Pf growth 48h inconclusive, Pf growth 96h inconclusive
O=C(CCc1c[nH]c2ccccc12)NCc1ccc2c(c1)OCO2	none
O=C(O)C1=C[C@@H](C2CCCCC2)C[C@@H](OCc2ccc(CO)cc2)O1	none
